PubChem BioAssay (EPA / NIEHS)
“And” between values parts separate entries of the source, which are not always exact repeats. Equal entries are not always repeated. Inconclusive results are not listed. Some compounds were tested as several samples or in several runs, with calls that do not always agree. The source made the active and inactive calls. The calls were made as follows, unless noted: active = hit-call score of the fitted dose curve at least 0.9, where 1 is the maximum; inactive = score below 0.9.

Legend:
[1] = target: Transcription factor Sp1 (Homo sapiens) (UniProt P08047); assay: ATG_Sp1_CIS: Attagene CIS-FACTORIAL HepG2 Assay for human Specificity Protein 1 (Sp1) (AID 2282961); details: HepG2 Sp1 cis-reporter transcription, actives raise or lower the signal
Transcription factor Sp1 (Homo sapiens), sequence (P08047 whole entry, looked up): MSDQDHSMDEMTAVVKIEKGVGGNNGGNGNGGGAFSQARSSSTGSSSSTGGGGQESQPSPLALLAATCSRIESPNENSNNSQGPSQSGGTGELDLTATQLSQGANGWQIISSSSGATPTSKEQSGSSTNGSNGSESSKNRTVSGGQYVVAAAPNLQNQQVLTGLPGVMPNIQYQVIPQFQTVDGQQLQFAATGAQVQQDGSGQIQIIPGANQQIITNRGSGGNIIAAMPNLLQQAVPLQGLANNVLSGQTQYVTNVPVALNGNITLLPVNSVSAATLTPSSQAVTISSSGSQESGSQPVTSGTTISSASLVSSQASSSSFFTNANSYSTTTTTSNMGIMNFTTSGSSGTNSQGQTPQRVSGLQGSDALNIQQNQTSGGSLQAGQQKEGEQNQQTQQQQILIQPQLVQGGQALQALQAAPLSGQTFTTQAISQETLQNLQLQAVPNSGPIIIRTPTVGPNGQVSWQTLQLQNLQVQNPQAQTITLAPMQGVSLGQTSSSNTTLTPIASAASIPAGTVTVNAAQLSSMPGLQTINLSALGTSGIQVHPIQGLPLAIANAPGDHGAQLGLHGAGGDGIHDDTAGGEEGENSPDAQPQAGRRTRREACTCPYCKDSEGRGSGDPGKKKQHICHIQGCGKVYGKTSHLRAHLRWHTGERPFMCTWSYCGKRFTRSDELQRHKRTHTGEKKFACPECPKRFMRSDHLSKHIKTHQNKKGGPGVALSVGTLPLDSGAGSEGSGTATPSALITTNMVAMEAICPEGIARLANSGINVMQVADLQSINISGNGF
Method in brief: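 After transient transfection of HepG2 cells with cis-promoter reporter units and 24 h chemical treatment, reporter transcripts were quantified by RT-PCR and capillary electrophoresis fluorescence. Gain- and loss-of-signal fitted against DMSO.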

[2] = ATG_SREBP_CIS: Attagene CIS-FACTORIAL HepG2 Assay for human Sterol Regulatory Element Binding (SREBP) (AID 2282962); details: HepG2 Attagene cis-factorial SREBP reporter, mRNA; actives raise or lower the signal
Method in brief: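 Endogenous SREBP activity read as cis-element-driven reporter transcript in transiently transfected HepG2, 24 h post-dosing; quantified via RT-PCR plus capillary electrophoresis of fluorescent fragments. Gain or loss of signal fitted relative to DMSO baseline.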

[3] = target: Signal transducer and activator of transcription 3 (Homo sapiens) (UniProt P40763); assay: ATG_STAT3_CIS: Attagene CIS-FACTORIAL HepG2 Assay for human Signal Transducer and Activator of Transcription 3 (STAT3) (AID 2282963); details: HepG2, Attagene cis-factorial STAT3 reporter transcription; actives raise or lower the signal
Signal transducer and activator of transcription 3 (Homo sapiens), sequence (P40763 whole entry, looked up, the tested form may be a part): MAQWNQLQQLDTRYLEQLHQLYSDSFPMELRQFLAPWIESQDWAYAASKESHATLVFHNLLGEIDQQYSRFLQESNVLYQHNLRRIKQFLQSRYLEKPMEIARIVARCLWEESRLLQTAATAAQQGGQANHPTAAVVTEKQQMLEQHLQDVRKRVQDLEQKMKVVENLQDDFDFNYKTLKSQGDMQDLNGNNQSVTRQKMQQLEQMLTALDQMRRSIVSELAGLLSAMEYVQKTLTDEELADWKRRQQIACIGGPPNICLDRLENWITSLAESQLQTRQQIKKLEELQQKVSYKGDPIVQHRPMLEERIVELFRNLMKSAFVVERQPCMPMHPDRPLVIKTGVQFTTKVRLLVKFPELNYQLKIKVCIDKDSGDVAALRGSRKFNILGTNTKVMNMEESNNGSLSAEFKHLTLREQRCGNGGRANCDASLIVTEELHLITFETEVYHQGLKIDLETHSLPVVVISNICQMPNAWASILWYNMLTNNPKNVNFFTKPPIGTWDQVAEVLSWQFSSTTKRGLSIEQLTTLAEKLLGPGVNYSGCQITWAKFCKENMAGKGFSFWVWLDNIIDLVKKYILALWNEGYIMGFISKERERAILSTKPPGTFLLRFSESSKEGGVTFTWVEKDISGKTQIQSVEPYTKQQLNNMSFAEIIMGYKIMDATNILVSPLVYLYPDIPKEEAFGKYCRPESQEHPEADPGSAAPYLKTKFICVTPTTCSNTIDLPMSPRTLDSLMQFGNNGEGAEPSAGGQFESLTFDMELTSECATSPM
Method in brief: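 Readout: fluorescent reporter mRNA fragments resolved by capillary electrophoresis. Setup: HepG2 transfected with MRTUs reporting endogenous transcription-factor activity, dosed 24 h. Gain or loss of signal fitted bidirectionally against DMSO control.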

[4] = ATG_TA_CIS: Attagene CIS-FACTORIAL HepG2 Assay for human TA Basal Promoter (AID 2282964); details: HepG2 Attagene CIS-factorial TA basal promoter reporter; actives raise or lower the signal
Method in brief: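 HepG2 cells transiently transfected with multiple reporter units under cis promoter elements, reporting endogenous transcription factor activity; this endpoint tracks the TA basal promoter as background control. Reporter mRNA after 24 h dosing measured by RT-PCR/capillary electrophoresis; bidirectional fits versus DMSO.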

[5] = ATG_TCF_b_cat_CIS: Attagene CIS-FACTORIAL HepG2 Assay for human T-Cell-Factor with beta-catenin (TCF/b-cat) (AID 2282965); details: HepG2 TCF/beta-catenin cis-reporter transcription, actives raise or lower the signal
Method in brief: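 HepG2, transient MRTU transfection, cis-element-driven reporters (endogenous TFs). 24 h compound exposure. Readout: reporter mRNA by RT-PCR + 6-FAM primer extension, HpaI digest, capillary electrophoresis. Gain/loss fit vs DMSO baseline.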

[6] = ATG_TAL_CIS: Attagene CIS-FACTORIAL HepG2 Assay for human TAL Basal Promoter (AID 2282966); details: HepG2 Attagene cis-factorial TAL promoter reporter; actives raise or lower the signal;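 also: background control endpoint measuring basal TAL promoter reporter mRNA not a specific factor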
Method in brief: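 After 24 hours of chemical exposure, transfected HepG2 cells yielded RNA that was converted to 6-FAM-labelled, HpaI-digested reporter fragments for capillary electrophoresis. Values derive from bidirectional fitting against DMSO controls.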

[7] = ATG_TGFb_CIS: Attagene CIS-FACTORIAL HepG2 Assay for human Transforming Growth Factor (TGF) (AID 2282967); details: HepG2 Attagene CIS TGFb reporter, mRNA transcription; actives raise or lower the signal
Method in brief: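 HepG2 cells transiently transfected with cis-promoter-driven multiple reporter units measure endogenous TF activity; reporter mRNA quantified at 24 h by RT-PCR, FAM labeling, HpaI digestion and capillary electrophoresis. Bidirectional fit vs DMSO.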

[8] = ATG_VDRE_CIS: Attagene CIS-FACTORIAL HepG2 Assay for human Vitamin D Receptor Element (VDRE) (AID 2282968); details: HepG2 VDRE cis-reporter transcription, actives raise or lower the signal
Method in brief: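 Transient MRTU transfection of HepG2, 24 h compound exposure. Readout: reporter transcripts via RT-PCR and capillary electrophoresis, fluorescence. Bidirectional fit vs DMSO.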

[9] = target: Nuclear receptor subfamily 1 group I member 3 (Homo sapiens) (UniProt Q14994); assay: ATG_CAR_TRANS: Attagene TRANS-FACTORIAL HepG2 Assay for human Constitutive Androstane Receptor (CAR) (AID 2282969; active = hit-call score of the fitted dose curve at least 0.9, where 1 is the maximum;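 also: activators raise reporter mRNA above DMSO so AC50 marks induction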); details: HepG2 Attagene TRANS-FACTORIAL CAR reporter
Nuclear receptor subfamily 1 group I member 3 (Homo sapiens), sequence (Q14994 whole entry, looked up, the tested form may be a part): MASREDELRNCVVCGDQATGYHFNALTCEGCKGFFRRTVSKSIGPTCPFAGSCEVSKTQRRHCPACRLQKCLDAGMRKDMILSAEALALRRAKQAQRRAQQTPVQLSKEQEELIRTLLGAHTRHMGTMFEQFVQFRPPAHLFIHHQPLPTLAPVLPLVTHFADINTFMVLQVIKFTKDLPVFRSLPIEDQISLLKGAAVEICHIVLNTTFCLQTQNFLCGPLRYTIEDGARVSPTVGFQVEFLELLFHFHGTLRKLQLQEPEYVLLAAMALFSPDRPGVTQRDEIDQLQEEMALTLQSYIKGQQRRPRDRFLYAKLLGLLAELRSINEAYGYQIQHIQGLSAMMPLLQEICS
Method in brief: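 Transiently transfected HepG2, multiplex TRANS reporters (CAR-Gal4 chimera driving GAL4-UAS reporter). 24 h dosing. Readout: reporter transcript by RT-PCR + capillary electrophoresis, fluorescence intensity; positive direction vs DMSO.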

[10] = target: Estrogen receptor (Homo sapiens) (UniProt P03372); assay: ATG_ERa_TRANS: Attagene TRANS-FACTORIAL HepG2 Assay for human Estrogen Receptor alpha (ERa) (AID 2282970; active = hit-call score of the fitted dose curve at least 0.9, where 1 is the maximum); details: HepG2 Attagene TRANS ERa GAL4 reporter, mRNA
Estrogen receptor (Homo sapiens), sequence (P03372 whole entry, looked up, the tested form may be a part): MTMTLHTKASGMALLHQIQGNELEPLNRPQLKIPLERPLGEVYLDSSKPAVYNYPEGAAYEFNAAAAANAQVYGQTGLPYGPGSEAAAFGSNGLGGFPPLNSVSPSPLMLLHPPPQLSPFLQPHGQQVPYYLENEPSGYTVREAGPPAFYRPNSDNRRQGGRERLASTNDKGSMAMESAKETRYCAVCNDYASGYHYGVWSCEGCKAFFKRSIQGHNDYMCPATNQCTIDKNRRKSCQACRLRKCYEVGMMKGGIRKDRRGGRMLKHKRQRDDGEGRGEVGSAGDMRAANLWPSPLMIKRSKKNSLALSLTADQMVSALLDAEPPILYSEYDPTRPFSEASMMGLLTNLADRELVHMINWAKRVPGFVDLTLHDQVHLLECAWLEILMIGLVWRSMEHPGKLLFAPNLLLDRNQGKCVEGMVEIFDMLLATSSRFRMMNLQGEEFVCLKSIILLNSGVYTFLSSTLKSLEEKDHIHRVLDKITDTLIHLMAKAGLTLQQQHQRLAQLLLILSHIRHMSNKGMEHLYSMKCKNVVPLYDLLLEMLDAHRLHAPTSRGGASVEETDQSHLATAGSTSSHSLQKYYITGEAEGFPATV
Method in brief: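 Liver-derived HepG2 cells expressing chimeric nuclear receptor-Gal4 proteins from transient transfection were exposed for 24 hours. Gain of reporter mRNA signal versus DMSO, read by capillary electrophoresis of FAM-labelled PCR products, was recorded.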

Measured: AC50

CCC[CH2][Sn]([Cl])([Cl])[Cl]
inactive: [1] | [2] | [3] | [4] | [5] | [6] | [7]

CCCCCCCCCl
inactive: [1] | [2] | [3] | [4] | [5] | [6] | [7] | [8]

COC(=O)c1sccc1S(=O)(=O)NC(=O)Nc1nc(C)nc(OC)n1
inactive: [1] | [2] | [3] | [4] | [5] | [6] | [7] | [8] | [9] | [10]

CCN(CC)C(=O)Cl
active: [7] 0.104 µM | [10] 15.9 µM
inactive: [1] | [2] | [3] | [4] | [5] | [6] | [8] | [9]

CC(C)(C)CC(C)(C)c1ccc(O)cc1
active: [2] 14.1 µM | [5] 18.2 µM | [8] 3.28 µM and 14.2 µM
inactive: [1] | [2] | [3] | [4] | [5] | [6] | [7] | [8]

CC1CN1P(=O)(N1CC1C)N1CC1C (stereo not drawn)
inactive: [1] | [2] | [3] | [4] | [5] | [6] | [7] | [8] | [9]

Oc1ccc(-c2ccccc2)cc1
active: [1] 147 µM | [8] 83.2 µM
inactive: [2] | [3] | [4] | [5] | [6] | [7]

CCOC(=O)Nc1cccc(OC(=O)Nc2ccccc2)c1
inactive: [1] | [2] | [3] | [4] | [5] | [6] | [7] | [8] | [9]

O=C1C2(Cl)C3(Cl)C4(Cl)C(Cl)(Cl)C5(Cl)C3(Cl)C1(Cl)C5(Cl)C24Cl (stereo not drawn)
inactive: [1] | [2] | [3] | [4] | [5] | [6] | [7] | [8]
active: [1] 5.85 µM | [3] 5.58 µM | [5] 17.7 µM | [6] 20.3 µM | [8] 13.1 µM

CC(=O)C(Cl)C(=O)N(C)C (stereo not drawn)
inactive: [1] | [2] | [3] | [4] | [5] | [6] | [7] | [8] | [9] | [10]

ClC1=C(Cl)[C@]2(Cl)[C@@H]3[C@@H](Cl)[C@@H](Cl)C[C@@H]3[C@@]1(Cl)C2(Cl)Cl
inactive: [1] | [2] | [3] | [4] | [5] | [6] | [7] | [8] | [9] | [10]

CC(=[OH+])/C=C(/C)[O-].CC(=[OH+])/C=C(/C)[O-].CC(=[OH+])/C=C(/C)[O-].[Al]
inactive: [1] | [2] | [3] | [4] | [5] | [6] | [7] | [8]

C=C(C)C#N
inactive: [1] | [2] | [3] | [4] | [5] | [6] | [7] | [8] | [10]

Cc1ccc(N)cc1Cl
inactive: [1] | [2] | [3] | [4] | [5] | [6] | [7] | [8] | [9] | [10]

O=P(O)(O)CN(CP(=O)(O)O)CP(=O)(O)O
inactive: [1] | [2] | [3] | [4] | [5] | [6] | [7] | [8] | [10]

Nc1ccc(Cl)cc1C(=O)c1ccccc1
inactive: [1] | [2] | [3] | [6] | [7]
active: [4] 21.8 µM | [5] 39.6 µM | [8] 16.6 µM | [10] 3.63 µM

CCNc1nc(NC(C)(C)C)nc(SC)n1
inactive: [1] | [2] | [3] | [4] | [5] | [6] | [7] | [10]
active: [8] 31.8 µM

O=C(OC1CCCCC1)c1ccccc1C(=O)OC1CCCCC1
inactive: [1] | [2] | [3] | [5] | [6]
active: [4] 29.1 µM | [7] 62.1 µM | [8] 2.82 µM | [10] 3.1 µM

CCC[CH2][Sn]([CH2]CCC)([CH2]CCC)[O]C(=O)c1ccccc1
inactive: [1] | [2] | [3] | [4] | [5] | [6] | [7]
active: [8] 0.137 µM | [10] 0.774 µM

C1CCC(NC2CCCCC2)CC1
active: [10] 59.7 µM
inactive: [1] | [2] | [3] | [4] | [5] | [6] | [7] | [8]

Oc1c(I)cc(I)cc1I
active: [4] 55.8 µM | [5] 25.9 µM | [6] 76.1 µM | [8] 19 µM
inactive: [1] | [2] | [3] | [7] | [10]

CC(C)(OO)c1ccccc1
inactive: [1] | [2] | [3] | [4] | [5] | [6] | [7] | [8]
active: [10] 100 µM

CCC(C)c1cccc(C(C)CC)c1O (stereo not drawn)
active: [10] 24.4 µM
inactive: [1] | [2] | [3] | [4] | [5] | [6] | [7] | [8]

CCOP(=S)(OCC)Oc1ccc(S(C)=O)cc1 (stereo not drawn)
inactive: [1] | [2] | [3] | [4] | [5] | [6] | [7] | [9] | [10]
active: [8] 31.2 µM
